According to PubChem BioAssay AID720519 (National Center for Advancing Translational Sciences (NCATS), 2013):
Records with an inconclusive call do not appear. The call rests on the fitted dose curve; in most records, active means well fitted activation curve with a large enough effect; inconclusive means small, poorly fitted or top-dose-only effect; inactive means flat fitted curve, though single readings scatter.

Test: qHTS for Inhibitors of Cell Surface uPA Generation: Confirmatory Assay for Cherry-picked Compounds; further: 0% is about no effect
Conditions: cell surface uPA activity generation, qHTS confirmation; series mostly up to 115 µM; inhibition: at the top concentration
In short: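 RAW 264.7 cells at 4000/well, incubated overnight, then treated with compounds. After 24 h at 37 C, viability was read by ATPlite luminescence. An increase in signal indicates blocked uPA-dependent LF entry.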

inhibition, inactive:
Cc1cc(C)n(C(=O)c2cccc([N+](=O)[O-])c2)n1 -3.17%
CCn1nc(C)c(CNC(=O)C2CCC(=O)N(CCc3ccc(OC)cc3)C2)c1C (stereo not drawn) -1.73%
CC1CCN(C2=C(NS(=O)(=O)c3ccc(Br)cc3)C(=O)c3ccccc3C2=O)CC1 -3.41%
COc1cc(NS(=O)(=O)c2ccc(NC(=S)NC(=O)COc3ccccc3OC)cc2)nc(OC)n1 -0.876%
CS(=O)(=O)N1CCC(C(=O)Nc2ccccc2)CC1 -0.392%
CCCn1nnc(NC(=S)NC(=O)c2ccccc2OC)n1 -0.252%
Cc1ccc(C(=O)COc2cc(O)c3c(=O)cc(-c4ccccc4)oc3c2)cc1 -1.83%
Cn1c(SCC(=O)NCCc2ccccc2)ncc(C(=O)Nc2ccc(F)cc2)c1=O -0.414%
O=C(CCN1CCN(c2ccccc2F)CC1)Nc1ccc(F)cc1 -3.33%
COCCn1c(SCC(=O)Nc2ccc(F)cc2)nc2ccccc2c1=O 5.44%
Cc1ccc(NC(=S)N2CCN(Cc3ccc4c(c3)OCO4)CC2)c(C)c1 -3.55%
CC(=O)Nc1ccc(NC(=O)CCCCCN2C(=O)c3ccccc3C2=O)cc1 -1.19%
CCc1nnc(NC(=O)CSc2nnnn2-c2cccc(C(C)=O)c2)s1 -1.2%
CC(=O)Nc1ccc(OS(=O)(=O)c2c(C)cc(C)cc2C)cc1 -3.5%
CC(C)OC(=O)Nc1ccc(-c2ccc(NC(=O)OC(C)C)cc2Cl)c(Cl)c1 7.93%
CC(O)[C@H]1CNC(=O)C(=O)N1CCc1cccc(F)c1 (stereo partly drawn) 0.53%
COCCNC(=O)COCc1cc(-c2ccc3c(c2)OCO3)on1 -2.16%
Cc1ccccc1S(=O)Cc1ccc(C(=O)N2CCN(C(=O)c3ccco3)CC2)o1 (stereo not drawn) -1.05%
